# Results filed as inconclusive are left out. Calls of active or inactive are those of the source. Calls follow the shape of the dose curve; as a rule, active = well fitted cell-killing curve with a large enough effect; inconclusive = small, poorly fitted or top-dose-only effect, or effect the other way; inactive = no such curve, though single readings can be large or run the other way. Starred links: 1 amine or outer side, 2 acyl side, 3 side chain; linkers in the order of their positions; H or OH if unused. Positions of bridges follow the written chain, without caps; N, C: chain ends. Non-standard residues stand in square brackets, D forms with d. Residues, ends and D or L forms follow the SMILES beside them. Chains are numbered I, II in the order given. Actinocin(9to1) = Cc1c2oc3c(C)ccc(C(=O)[*:1])c3nc-2c(C(=O)[*:2])c(N)c1=O; NMeV = CN[CH](C(=O)O)C(C)C; Sar = CNCC(=O)O
# Assay: Quantitative High-Throughput drug screen in 47 multiple myeloma cell lines against the NCATS MIPE library collection: EJM_DSMZ cell viability assay (AID 1918926; also: nearly all actives have a fitted effect of over 30% in size)
# Details: EJM myeloma cell viability, CellTiter-Glo ATP, 48 h; series mostly up to 45.8 µM
# Excerpt: PI: Beverly A. Mock Ph.D.
# Laboratory of Cancer Biology and Genetics,
# Center for Cancer Research, National Cancer Institute,
# National Institute of Health, Bethesda, Maryland
# Drug resistance and disease progression are common in multiple myeloma (MM) patients, underscoring the need for new therapeutic combinations. […] We hypothesized that effective combinations would reduce MYC expression and enhance p16 activity. […] These preclinical data identify potentially useful drug combinations for evaluation in drug-resistant MM and reveal potential mechanisms of combined drug sensitivity.
# Described herein is the primary MIPE qHTS used to cherrypick compounds. Validated compounds were then further tested for potential synergistic activiy.
# [1] Peat TJ, Gaikwad SM, Dubois W, Gyabaah-Kessie N, Zhang S, Gorjifard S, Phyo Z, Andres M, Hughitt VK, Simpson RM, Miller MA, Girvin AT, Taylor A, Williams D, D'Antonio N, Zhang Y, Rajagopalan A, Flietner E, Wilson K, Zhang X, Shinn P, Klumpp-Thomas C, McKnight C, Itkin Z, Chen L, Kazandijian D, Zhang J, Michalowski AM, Simmons JK, Keats J, Thomas CJ, Mock BA. Drug combinations identified by high-throughput screening promote cell cycle transition and upregulate Smad pathways in myeloma. Cancer Lett. 2023 Aug 1;568:216284. doi: 10.1016/j.canlet.2023.216284. Epub 2023 Jun 24. PMID: 37356470; PMCID: PMC10408729.
# SEQUENCE No. (e.g., 1, 2, 3, etc.); […] (e.g., Cells, Incubation, Reagent, etc.); VALUE and DESCRIPTION.
# 1; Cells; 5 uL; white, solid bottom 1536-well Greiner assay plate.
# 2; Compounds; 23 nL; Kalypsis pin tool (Wako USA) equipped with a 1536-well pin head to transfer to the assay plates.
# 3; Incubation; 48 hours; 37C incubation.
# 4; Reagent;5uL; CellTiter Glo (Promega).
# 5; Detector; 425V; Luminescence; Viewlux PerkinElmer.
# NOTES (numbers refer to Sequence numbers above)
# 1. The cell-based screening methods employed in this study were like those previously published. Briefly, the corresponding myeloma cell lines were screened in 1,536-well plates with 500 cells, 5-uL per well for inhibition of cell viability (assessed by measuring ATP levels with CellTiterGlo).
# 2. NCATS MIPE 4.0 library of approved and investigational drugs were added using the Kalypsis pin tool. Wells treated with DMSO only for 100% viability and media only wells for 0% viability were used as controls.
# 3. The assay plates were covered and incubated for 48 hours in a 37C, 5% CO2 incubator with controlled humidity.
# 4. After 48 hours, CellTilter-GloTM luminescent substrate mix (Promega) reagent was added to the assay plate and plates we incubated for 5 min at room temperature.
# 5. Signal was measured as median relative luminescence units on a ViewLux (PerkinElmer) multiplate reader.
# [1] Heske CM, Davis MI, Baumgart JT, Wilson K, Gormally MV, Chen L, Zhang X, Ceribelli M, Duveau DY, Guha R, Ferrer M, Arnaldez FI, Ji J, Tran HL, Zhang Y, Mendoza A, Helman LJ, Thomas CJ. Matrix Screen Identifies Synergistic Combination of PARP Inhibitors and Nicotinamide Phosphoribosyltransferase (NAMPT) Inhibitors in Ewing Sarcoma. Clin Cancer Res. 2017 Dec 1;23(23):7301-7311. doi: 10.1158/1078-0432.CCR-17-1121. Epub 2017 Sep 12. PMID: 28899971; PMCID: PMC6636827.
# Potency is read from the fitted curve at half-maximal effect.
row,SMILES,Potency
1,C=CC(=O)Nc1cc(NC(=O)c2ccc(C)c(NC(=O)c3ccno3)c2)cc(C(F)(F)F)c1,16.6 µM (active)
2,O=C(CCCCCCC(=O)Nc1cccnc1)NO,7.43 µM (active)
3,COC[C@H](NC(=O)c1cnc(C)s1)C(=O)N[C@@H](COC)C(=O)N[C@@H](Cc1ccccc1)C(=O)[C@@]1(C)CO1,0.166 µM (active)
4,C[C@H](NC(=O)[C@@H](O)c1cc(F)cc(F)c1)C(=O)N[C@@H]1C(=O)N(C)c2ccccc2-c2ccccc21,inactive
5,"Cc1c2oc3c(C)ccc(C(=O)NC4C(=O)NC(C(C)C)C(=O)N5CCCC5C(=O)N(C)CC(=O)N(C)C(C(C)C)C(=O)OC4C)c3nc-2c(C(=O)NC2C(=O)NC(C(C)C)C(=O)N3CCCC3C(=O)N(C)CC(=O)N(C)C(C(C)C)C(=O)OC2C)c(N)c1=O (stereo not given) (I: TVP[Sar][NMeV] / II: TVP[Sar][NMeV]; ester I:1-I:C, II:1-II:C; linker I:N-II:N via Actinocin(9to1); configuration not given here)",inactive
6,CCS(=O)(=O)Nc1ccc2[nH]c(O)c(C(=Nc3ccc(CN4CCCCC4)cc3)c3ccccc3)c2c1,6.62 µM (active)
7,CC(N[C@H]1CCCC[C@H]1NC(=O)c1ccc(Cl)cc1)c1cccc2ccccc12 (stereo not given in full),20.9 µM (active)
8,NC(=O)Nc1sc(-c2ccc(F)cc2)cc1C(N)=O,1.87 µM (active)
9,C[C@H](NCc1ccc(OCc2cccc(F)c2)cc1)C(N)=O,9.35 µM (active)
10,COC1=C2C[C@@H](C)C[C@H](OC)[C@@H](O)[C@@H](C)C=C(C)[C@H](OC(N)=O)[C@@H](OC)C=CC=C(C)C(=O)NC(=CC1=O)C2=O,0.372 µM (active)
11,O=C1NC(O)CCN1[C@@H]1O[C@H](CO)[C@H](O)[C@H]1O (stereo not given in full),inactive
12,CN(CC(=O)N(Cc1ccc(C2CCCCC2)cc1)c1ccc(C(=O)O)c(O)c1)S(=O)(=O)c1c(F)c(F)c(F)c(F)c1F,18.7 µM (active)
13,O=S(=O)(O)CCSSCCS(=O)(=O)O,inactive
14,CN1[C@H]2CC(OC(=O)[C@@H](CO)c3ccccc3)C[C@H]1[C@H]1O[C@H]12 (stereo not given in full),inactive
15,O=C1NCCc2[nH]c(-c3ccncc3)cc21,1.87 µM (active)
16,CO[C@@H]1[C@@H](O)[C@H](O)[C@@H](n2c3c(Cl)cccc3c3c4c(c5c6cccc(Cl)c6[nH]c5c32)C(=O)NC4=O)O[C@@H]1CO,2.64 µM (active)
17,Cn1cc(CNCC2CCN(c3ncc(C(=O)NO)cn3)CC2)c2ccccc21,0.0526 µM (active)
18,CON=C(C(=O)N[C@@H]1C(=O)N2C(C(=O)O)=C(CSC(=O)c3ccco3)CS[C@H]12)c1csc(N)n1,inactive
19,Oc1cc2c(cc1O)C1c3ccc(O)c(O)c3OCC1(O)C2 (stereo not given),inactive
20,C=CC(=O)N1CCc2ccc(-n3c(=O)ccc4cnc5ccc(-c6cnn(C)c6)cc5c43)cc21,3.72 µM (active)

row,SMILES,Potency
1,COc1cc(N2CCC(C(N)=O)CC2)ccc1Nc1nc(N)c(Cl)c(Nc2ccccc2S(=O)(=O)C(C)C)n1,0.105 µM (active)
2,CC(C)C[C@H](NC(=O)CNC(=O)c1cc(Cl)ccc1Cl)B1OC(=O)CC(CC(=O)O)(C(=O)O)O1 (stereo not given in full),0.0833 µM (active)
3,CCNC(=O)c1cc2c(-c3cc(OCCN4CCCC4)c(Cl)cc3Cl)nc(N)nc2s1,2.09 µM (active)
4,C[C@@H](Cc1cc2c(c(C(N)=O)c1)N(CCCO)CC2)NCCOc1ccccc1OCC(F)(F)F,inactive
5,Nc1ncn([C@@H]2O[C@H](CO)[C@@H](O)[C@@H]2O)c(=O)n1,13.2 µM (active)
6,COc1ccc(C=Cc2cc(OC)c(OC)c(OC)c2)cc1NC(=O)[C@H](N)CO,0.0105 µM (active)
7,N#CC(=C(O)c1ccc(Cl)cc1Cl)c1nc2cc(Cl)ccc2c(=O)[nH]1,inactive
8,CCc1nc(-c2cccc(C)c2)c(-c2ccnc(NC(=O)c3ccccc3)c2)s1,16.6 µM (active)
9,CCN(CC)CCNC(=O)c1c(C)[nH]c(C=C2C(=O)Nc3ccc(F)cc32)c1C,12.1 µM (active)
10,N#CC(=C(N)Sc1ccc(N)cc1)c1ccccc1C(F)(F)F,inactive
11,CCC(C(=O)O)C1CCC(C)C(C(C)C(O)C(C)C(=O)C(CC)C2OC3(C=CC(O)[C@@]4(CC[C@](C)(C5CC[C@@](O)(CC)C(C)O5)O4)O3)C(C)CC2C)O1 (stereo not given in full),5.9 µM (active)
12,CC(C)c1cnn2c(NCc3ccccc3)cc(NCCCCCCN)nc12,13.2 µM (active)
13,Cc1cc(O)c2c(c1)C(=O)c1cccc(O)c1C2=O,inactive
14,FC(F)c1nc2ccccc2n1-c1nc(N2CCOCC2)nc(N2CCOCC2)n1,0.743 µM (active)
15,CC(Oc1ccc(O)cc1)(P(=O)(O)O)P(=O)(O)O,inactive
16,CC[C@H]1OC(=O)[C@H](C)[C@@H](O[C@H]2C[C@@](C)(OC)[C@@H](O)[C@H](C)O2)[C@H](C)[C@@H](O[C@@H]2O[C@@H](C)C[C@H](N(C)C)[C@@H]2O)[C@](C)(O)C[C@@H](C)C(=O)[C@H](C)[C@@H](O)[C@]1(C)O,inactive
17,CCCCCN=C(N)NN=Cc1c[nH]c2ccc(OC)cc12,13.2 µM (active)
18,CC(=O)SCC(Cc1ccccc1)C(=O)NCC(=O)OCc1ccccc1 (stereo not given),14.8 µM (active)
19,c1coc(CNc2ncnc3nc[nH]c23)c1,inactive
20,CNC(=O)Nc1ccc(-c2nc(N3CC4CCC(C3)O4)c3cnn(C4CCC5(CC4)OCCO5)c3n2)cc1,3.32 µM (active)

# — PubChem BioAssay (NCATS)
